# Pf growth 96h: P. falciparum growth inhibition at 96 hours; P. falciparum luciferase reporter growth, 96 h; Potency, µM (series often up to 28.7 µM), hits mostly inhibitors; 6.9% of 320,000 active; AID 504834
#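 Two parasite generations (96 h, 37 C, 5% CO2) of compound exposure in infected erythrocytes (0.05% parasitemia, 2% hematocrit). Luciferase-reporter P. falciparum; decreased luminescence indicates inhibited growth, aimed at apicoplast-acting delayed death.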
# Sm TGR block: inhibitors of Schistosoma mansoni thioredoxin glutathione reductase; Q962Y6; purified TGR, DTNB reduction, TNB absorbance 405 nm; Potency, µM (top dose mostly 114 µM), actives largely listed as inhibitors; 3% of 360,000 active; AID 485364; note: nearly all actives have a fitted effect of over 60% in size
#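 First, TGR (20 nM dispensed) and NADPH were mixed with compound. Second, a 15 min room-temperature incubation followed. Third, further NADPH and then DTNB were added to start the reaction. Finally, TNB absorbance was monitored kinetically.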
# Cycloheximide cs: counter-screen hit for Shiga toxin inhibitors, cycloheximide; cell reporter, cycloheximide protein synthesis inhibition counterscreen; max response, %; 12% of 300,000 active; in the data active = max response mostly above about 13%, no sharp cut-off; inactive = mostly below about 14%; note: read at 38.3 µM for the half of the compounds with a filed dose
# Pf growth 48h: P. falciparum growth inhibition at 48 hours (one generation). P. falciparum luciferase growth in erythrocytes, 48 h. Potency, µM (doses to about 28.7 µM), most hits filed as inhibitors. 5.9% of 310,000 active. AID 504832
#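 Luciferase-expressing P. falciparum in infected erythrocytes (2% hematocrit, 0.1% parasitemia final) in RPMI 1640/0.5% Albumax were exposed to compound for 48 hours at 37 C, 5% CO2; growth read as luminescence.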
# Shiga toxin inh: blocks Shiga toxin action in Vero cells; Vero cells, Shiga toxin protein synthesis inhibition reporter; AID 2315; inhibition, % at 38.7 µM; 9.2% of 290,000 active; in the data active = inhibition mostly above about 28%, no sharp cut-off; inactive = mostly below about 43%
# NS1 inh: influenza NS1 inhibition; 0.4% of 270,000 active; Potency, µM (highest dose often 46.1 µM); calls by dose curve; note: actives are rising curves; nearly all actives have a fitted effect of over 50% in size
#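 Growth recovery, yeast-based: influenza A NS1 expressed in S. cerevisiae causes slow growth, and suppressors are detected by OD600. The parent strain without NS1 is used as positive control.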
# A number is an active result; - = inactive; ? = inconclusive; . = no result shown. Shown are actives, neighbours in structure and some others; about 21% of the full set was active somewhere. Unless noted, calls come from the whole dose curve; as a rule, active = well fitted curve in the direction sought with a large enough effect; inconclusive = small, poorly fitted or top-dose-only effect, or another doubt; inactive = no such curve, though single readings can be large; an effect the other way counts as inactive or inconclusive.
SMILES,Pf growth 96h,Sm TGR block,Cycloheximide cs,Pf growth 48h,Shiga toxin inh,NS1 inh
CN1CCN(C(=O)C2=C[C@@H](c3ccc(Br)cc3)C[C@@H](OCc3ccc(CO)cc3)O2)CC1,?,-,-,?,-,-
CCCCCCCNC(=O)C1(CC2CC(c3ccc(Cl)cc3)=NO2)CCN(C(=O)c2ccccc2)CC1 (stereo unspecified),9.3µM,-,-,?,-,-
O=[N+]([O-])c1cc([N+](=O)[O-])c2oc(-c3ccccc3)c(Br)c2c1O,-,-,-,-,-,-
Cc1sc(-n2c(C)ccc2C)c(C#N)c1C,10.4µM,-,-,-,-,-
COc1ccc(C(=O)NC2CC(C)(C)Cc3c2cnn3-c2ccccc2)cc1OC (stereo unspecified),?,-,-,-,-,-
Cc1c(CCC(=O)NCCc2ccc(Cl)cc2)c(=O)oc2c(C)c(O)ccc12,.,-,.,.,.,.
O=C(CCN1C(=O)c2ccccc2S1(=O)=O)N1CCN(c2ccccc2F)CC1,-,-,.,-,.,.
Cc1ccc(S(=O)(=O)Cc2ccc(C(=O)N3CCCC3)o2)cc1,-,44.7µM,-,.,-,-
O=C1C(Cc2ccccc2)Nc2ncnc(N3CCc4ccccc4C3)c2N1Cc1ccc(Cl)cc1 (stereo unspecified),6.57µM,-,.,14.7µM,.,.
[O-]/C(=C(\C(=S)NCc1ccccc1)[n+]1ccccc1)c1ccc(Cl)cc1,?,-,-,-,-,-
O=C(CCCn1cc([N+](=O)[O-])cn1)Nc1ccc2c(c1)OCO2,-,-,-,-,-,-
CCc1ccc(OCC2c3cc(OC)c(OC)cc3CCN2C(=O)Cc2ccc(OC)c(OC)c2)cc1 (stereo unspecified),.,-,.,.,.,.
COc1ccc(/C=N/Nc2cc(N3CCOCC3)ncn2)c(OC)c1,?,-,-,-,-,-
COc1cc(SC)ccc1C(=O)N1CCN(c2ccccc2OC)CC1,-,.,-,-,-,-
CCn1cc(C(=O)NCc2ccc3c(c2)OCO3)c(=O)c2cc(F)c(N3CCN(C)CC3)cc21,-,-,-,?,-,-
CC(=O)Nc1ccc(NC(=O)N2CCCCC2)cc1,-,-,-,-,-,?
COc1ccc(N(C(=O)CNS(=O)(=O)c2ccccc2)C(C(=O)NCc2ccco2)C(C)C)cc1 (stereo unspecified),-,-,-,-,-,?
O=C(c1ccccc1OC(F)F)N1CCN(S(=O)(=O)c2ccc3c(c2)OCCCO3)CC1,-,-,.,15µM,.,.
O=C(NNc1nc2ccccc2o1)c1ccccc1,-,-,29.8,-,55.5,-
O=C(c1cc2cc(Cl)ccc2[nH]1)N1CCc2ccccc2C1,-,-,-,?,-,-
CC(O)CCC(=O)NNC1CC(=O)N(c2ccccc2)C1=O (stereo unspecified),-,-,-,-,-,-
CC(C)n1cc(/C=C/c2cc[n+](C)cc2)c2ccccc21,?,-,-,0.52µM,-,-
COc1cc2ccccc2cc1C(=O)N1CCN(c2nc3c(C)cc(C)cc3s2)CC1,.,-,.,.,.,.
C/C(=C\c1ccccc1)C(=O)Nc1ccc(Cl)cn1,-,-,39,-,95,-
CCn1c(SCC(=O)Nc2ccccc2)nnc1-c1ccc(S(=O)(=O)N2CCOCC2)cc1,?,-,-,5.2µM,-,-
SMILES,Pf growth 96h,Sm TGR block,Cycloheximide cs,Pf growth 48h,Shiga toxin inh,NS1 inh
CCn1cc(Cl)c(C(=O)Nc2cccc(CN3CCOCC3)c2)n1,-,-,-,-,-,-
O=C(c1ccccc1F)N1CCN(S(=O)(=O)c2ccc3c(c2)OCCO3)CC1,9.3µM,-,-,.,-,-
Cc1cc(Cl)ccc1NC(=O)Cn1nc(C)c2c(C)n(-c3ccccc3)nc2c1=O,.,-,.,.,.,.
O=C(Nc1ccc(F)cc1F)c1ccc2c(O)c(S(=O)(=O)c3ccc(Cl)cc3)c(=O)[nH]c2c1,.,-,.,.,.,.
CCOC(=O)c1c(C)c(C(=O)NCCc2ccccc2)c(C)n1C,-,-,40,-,104,.
CCc1c(C)[nH]c2ccc(C)cc2c1=O,-,-,21.9,1.65µM,45.4,-
O=S(=O)(c1cccc(-c2csc(N/N=C/c3ccco3)n2)c1)N1CCOCC1,-,-,-,-,-,-
COc1cc(NC(=O)c2ccc(Cl)cc2)c2ncccc2c1,-,-,-,-,-,-
C/C(N)=C(/C#N)C(=O)COC(=O)C1CCC(C(C)(C)C)CC1 (stereo unspecified),.,-,16,-,56,-
CCc1ccc(S(=O)(=O)c2nnn3c2nc(N2CCOCC2)c2sccc23)cc1,.,-,.,.,.,.
COc1ccc(NC(=O)Nc2ccc(C)cc2OC(F)F)cc1OC,-,-,-,?,-,-

# Source: PubChem (National Center for Advancing Translational Sciences (NCATS))
